Results published in PubChem BioAssay AID651871 (Sanford-Burnham Center for Chemical Genomics, 2012).
“And” between values parts separate entries of the source, which are not always exact repeats. Equal values may be shown once.

The compounds below were run on HL-1 (assay: cardiomyocyte survival under oxidative or metabolic stress – cell-based, panel, H9c2 and HL-1, ATP luminescence, set 2, SAR follow-up (AID 651871;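 note: cells exposed to stressor for 2 h before ATP readout; reference of the scale not given here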)). Conditions: H9c2/HL-1 cardiomyocytes, 2-deoxyglucose stress, with 2-deoxyglucose, run 4, at 79 µM (top of the series).

SMILES	activity (protection/inhibition)
COc1ccc2c(c1OC)C(=O)N1c3ccccc3C(=O)N(Cc3cccc(Cl)c3Cl)C21 (stereo not drawn)	33.5% and -8.11%
COc1ccc2nc(-c3cc(OC)c(OC)c(OC)c3)cc(C(=O)NCC(=O)Nc3ccc(C(C)=O)cc3)c2c1	68.7%
CCOC(=O)c1cccc(NC(=O)CNC(=O)c2cc(-c3cc(OC)c(OC)c(OC)c3)nc3ccccc23)c1	54.1%
